DAX1 inh-1: inhibitors of human orphan nuclear receptor DAX1 (NR0B1) | HEK293 Gal4-DAX1 luciferase reporter, luminescence | 340,000 tested, 0.99% active | P51843 | inhibition, % at 6.75 µM | AID 504766;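 active = inhibition above the mean over all tested compounds plus 3 SD, cut at about 4.2% in these data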;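 note: 0% = DAX1-transfected cells with DMSO and 100% = empty-vector control cells with DMSO; inhibition shows as a rise in luminescence from relieved DAX1 repression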
Target sequence (P51843 207-470 limits assumed): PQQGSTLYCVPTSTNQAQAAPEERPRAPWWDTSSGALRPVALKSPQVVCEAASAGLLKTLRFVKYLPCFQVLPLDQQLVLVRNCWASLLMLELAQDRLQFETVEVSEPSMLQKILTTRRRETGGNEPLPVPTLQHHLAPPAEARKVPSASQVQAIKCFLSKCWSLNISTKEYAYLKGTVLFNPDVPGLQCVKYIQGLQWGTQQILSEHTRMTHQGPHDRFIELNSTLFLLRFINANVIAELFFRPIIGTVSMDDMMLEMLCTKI
hcDAF12 agonist: activators of H. contortus DAF-12 nuclear receptor; HEK293 hcDAF-12 lit1-tk-luc reporter, luminescence; 0% DMSO, 100% Δ7-dafachronic acid; activation, % at 6.8 µM; 370,000 tested, 1.4% active;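 active = activation above the mean of all tested compounds plus 3 SD, cut at about 5.5% in these data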;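 note: 100% = response to 3 µM Δ7-dafachronic acid high control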
hgDAF-12 ag: hgDAF-12 agonism, primary luciferase screen; HEK293 GAL4-hgDAF12 UAS-luciferase reporter, agonist luminescence; normalized to butyrate control; activation, % at 6.8 µM; 370,000 tested, 1.8% active;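 active = activation above a cutoff set at the mean of all screened compounds plus 3 SD, cut at about 10% in these data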;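 note: 0% = DMSO wells and 100% = sodium butyrate wells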
DAX1 inh-2: blocks DAX1 repression of SF-1 activated StAR promoter; inhibition, % at 6.8 µM; 370,000 tested, 1.1% active; HEK293T StAR-luciferase reporter, SF-1/DAX-1 repression relief;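 active = inhibition above the mean over all tested compounds plus 3 SD, cut at about 3.6% in these data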;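 note: 0% = DAX-1 cells with DMSO and 100% = cells lacking DAX-1 with DMSO; higher inhibition means more luminescence from relief of DAX-1 repression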
ssDAF12 agonist: activates DAF-12 receptor from parasite S. stercoralis; HEK293 ssDAF-12/GRIP1 lit1-tk-luc reporter, luminescence; % of 3 µM dafachronic acid response; activation, % at 6.8 µM; 370,000 tested, 1% active;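 active = activation above the mean over all tested compounds plus 3 SD, cut at about 0.9% in these data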;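 note: 0% = DMSO-only wells and 100% = 3 µM delta7-dafachronic acid wells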
DAX1 inh confirm: NR0B1 (human) inhibition, confirmation; shares compounds with DAX1 inh-2; HEK293T StAR-promoter luciferase reporter, SF-1/DAX-1 repression; inhibition, % at 6.8 µM; 2,400 tested, 87% active; AID 652134;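 active = inhibition above the average of every tested compound plus 3 SD, cut at about 3.8% in these data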;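 note: 0% = DAX-1 cells with DMSO and 100% = no DAX-1 control cells with DMSO; active compounds raise luminescence by relieving repression of the StAR reporter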
SF1 mutant ctr: counter-screen for DAX1 inhibitors: nonselective inhibitors with SF-1 AF2 mutant; shares compounds with DAX1 inh-2; inhibition, % at 6.8 µM; 2,400 tested, 78% active; HEK293 StAR-luciferase, luminescence;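 active = inhibition above the mean of all tested compounds plus 3 SD, cut at about 3% in these data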;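 note: 0% = DAX-1 transfected cells with DMSO and 100% = cells without DAX-1 with DMSO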
An asterisk follows results filed as active; . = no result shown. Only some compounds are listed: those with a hit (about 4.1% of all), similar ones and a draw of the others.

SMILES | DAX1 inh-1 | hcDAF12 agonist | hgDAF-12 ag | DAX1 inh-2 | ssDAF12 agonist | DAX1 inh confirm | SF1 mutant ctr
O=C(CSc1nnc(SCc2cccc3ccccc23)s1)Nc1ccc(S(=O)(=O)Nc2nccs2)cc1 | . | -1.5 | 2.6 | 2.3 | -1.1 | . | .
CCOc1cc(N2CCOCC2)c(OCC)cc1NC(=O)Cn1nc(C)c([N+](=O)[O-])c1C | -1.2 | -1.5 | 2.1 | 4.7* | -0.9 | 2.1 | 1.0
Cc1cccc(C(=O)Nc2nnc(SCC(=O)NCc3ccco3)s2)c1 | 0.8 | 0.1 | 9.1 | 5.6* | 0.4 | 2.9 | 2.5
Cc1ccc(NC(=O)Nc2ccc3c(c2)[C@]2(CC(=O)N(CC(C)C)C2c2ccccc2)C(=O)N3C)cc1Cl (some centres undefined) | . | -1.3 | -3.6 | -0.7 | -1.0 | . | .
O=C(N/N=C/c1cc(Br)c(O)c(Br)c1)C1CC1 | -1.1 | -2.1 | 3.8 | -0.2 | -0.9 | . | .
O=C(c1cc([N+](=O)[O-])ccc1N1CCOCC1)N1CCN(c2ccccc2)CC1 | 1.2 | 0.9 | -3.7 | 13.8* | 0.5 | 17.4* | -5.6
Cc1cc(NC(=O)CSc2nnc(-c3cccc(F)c3)n2N)no1 | 0.1 | -1.2 | -1.7 | 5.2* | -1.1 | 2.3 | 1.7
C=CCSc1nnc(NC(=O)C2=COCCO2)s1 | 3.2 | 5.7* | 8.4 | 6.8* | 0.1 | 7.1* | 6.6*
O=C(NC(=O)c1ccccc1)Nc1ccc(Cl)cn1 | 1.0 | 3.6 | 8.9 | 7.9* | -0.1 | 14.2* | 7.3*
CCN1CCN(c2ccc(NC(=O)c3ccc4c(c3)OCCO4)cc2C)CC1 | 3.2 | 4.2 | 11.1* | 7.9* | -0.3 | 11.1* | 5.2*
O=C(NC(=S)Nc1ccccc1C(=O)O)c1ccc2ccccc2c1 | -1.0 | -1.3 | 1.2 | 0.5 | -0.8 | . | .
COc1cccc(C(=O)Nc2nnc(SCC(=O)Nc3ccc(NC(C)=O)cc3)s2)c1 | 1.2 | 5.6* | 8.6 | 10.2* | 0.2 | 9.1* | 6.6*
Cc1cccc(C)c1N1C(=O)c2ccccc2NC(=O)C1C(=O)NCCc1ccccc1F (centres undefined) | . | -0.4 | 0.8 | 4.7* | -0.8 | 1.7 | -0.1
CC1CCN(c2nc3ccc(C(=O)NCCCN4CCCCC4)cc3s2)CC1 | -0.5 | 3.5 | 11.4* | 5.9* | -0.5 | 12.3* | 7.2*
O=C1NC[C@H](Cc2ccccc2)N(CC2CCN(CCCC3CCCC3)CC2)C1=O | -0.1 | -1.0 | 4.0 | 5.5* | -1.1 | 1.3 | 1.4
Cc1ccc(-n2nnnc2SCC#N)cc1 | 0.9 | 0.8 | 1.1 | 0.1 | -1.2 | . | .
N/C(CS(=O)(=O)c1ccccc1)=N\OC(=O)c1ccc(F)cc1 | 1.8 | 0.9 | 6.1 | 5.9* | -0.2 | 3.8* | 3.2*
Nc1nc2ccccc2n1S(=O)(=O)c1ccccc1 | . | -0.6 | -0.8 | 4.8* | -0.5 | 1.6 | 1.1
O=C(Nc1c(C(=O)N2CCC(N3CCCCC3)CC2)oc2ccccc12)c1ccc(F)cc1 | 0.5 | -2.0 | 0.2 | 8.1* | -1.4 | 7.6* | 2.8
C(=C/c1ccccc1)/c1ccccc1 | . | 0.8 | 1.0 | 1.0 | -1.8 | . | .
O=C(OC12CCCN(C1)/C(=C/c1ccccc1)C2)c1ccc(Cl)cc1 (centres undefined) | . | -0.6 | 0.8 | -0.7 | -1.1 | . | .
CN1CCCCC(NC(=O)c2ccccc2)C1=O (centres undefined) | . | 0.3 | 1.2 | -0.5 | -0.6 | . | .
CCOC(=O)C(NC(=O)Nc1ccc(Cl)cn1)(Oc1ccc(F)cc1)C(F)(F)F (centres undefined) | 0.6 | 3.7 | 7.5 | 4.8* | -0.3 | 4.0* | 3.2*
N#CCC[C@@H]1CC[C@]2(CCCN(C(=O)c3ccc4ccccc4n3)C2)O1 | . | -1.3 | 1.9 | 0.0 | -1.2 | . | .
O=C(Cc1ccccc1)NCc1ccccn1 | -0.3 | -0.9 | 0.4 | 0.5 | -1.3 | . | .
COc1ccc(-n2c(SCC(=O)NN=Cc3c(O)ccc4ccccc34)nnc2-c2ccc(C(C)(C)C)cc2)cc1 | . | 2.2 | -1.0 | -0.8 | -1.4 | . | .

Screens: PubChem, The Scripps Research Institute Molecular Screening Center
